Source: PubChem BioAssay (NCI)
This is part of a sample that, as a whole, favours compounds with a hit. Of some 83,000 tested, about 20% had one in any assay.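 Negative percent growth values reflect cell death: -40 means 40% of the cells present at the start died, and -100 means all died.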 Unmarked numbers belong to inactive results. The source made the active and inactive calls. The calls were made as follows: active = growth percent below 10; inactive = the rest.

System: MOLT-4 leukemia
Test: NCI-60 one-dose screen, 48 h (100 = growth as untreated, 0 = no growth, -100 = all killed)
Details: 10 µM unless noted

SMILES	growth
CCC(C)CC(N)O (centres undefined)	106%
S=C(N/N=C/c1cc(Cl)cc(Cl)c1)NC12CC3CC(CC(C3)C1)C2	94.1%
CCCNC(=O)Oc1ccc(/C(=C(/CC)Cc2ccccc2)c2ccc(OCCN(CC)CC)cc2)cc1	46.9%
O=CN/N=C/c1ccc(Cl)c([N+](=O)[O-])c1	20.6%
CNc1ccc(Nc2ccc(S(=O)(=O)O)cc2)c2c1C(=O)c1ccccc1C2=O	106%
O=C(/C=C1\C(=O)N(Cc2ccccc2)c2ccccc21)c1ccc(OCCN2CCCCC2)cc1	9.65% (active)
Cc1ccc(C(=O)NN)cc1	93%
CC1Cc2cc(F)ccc2-n2cccc21 (centres undefined)	113%
CCCCCCCCCCN1CC2CCCCC2C1 (centres undefined)	50.2%
O=C(Nc1ccc(Cl)c(Cl)c1)O/N=C\c1c(Cl)ccc([N+](=O)[O-])c1Cl	-32.9% (active)
C/C(=C\c1ccc2ccccc2c1)[N+](=O)[O-]	-1.16% (active)
CCCCCCCCC1OC1CCCCCCCC(=O)O (centres undefined)	104%
Cc1sc(NC(=O)c2ccc(C(C)(C)C)cc2)c(C(=O)O)c1C	50.3%
COc1cc2cc3cc4cc(OC)c(OC)cc4c(C)[n+]3cc2cc1OC (tested in a mixture with another compound)	40.1%
CC(C)(C)C(=O)OCOP(=O)(OCOC(=O)C(C)(C)C)C1CC(O)N(O)C1=O (centres undefined)	24.5%
CC(=O)OC1/C=C\CC/C=C\C1 (centres undefined)	116%
O=C(/C=C\c1ccc(NCc2ccc(C(=O)O)cc2)cc1)CCl	6.28% (active)

SMILES	growth
CCCCCCC(C)N(CC(C)(C)O)C(=O)c1ccc([N+](=O)[O-])cc1 (centres undefined)	90.4%
COc1ccc(/C=N/c2cc(C(C)(C)C)nn2-c2ccccc2)cc1	96%
COc1ccc(/C=C2\SC(=O)N(Cc3cc(=O)oc4ccc(OC)cc34)C2=O)cc1	85.1%
CNCCCNCCCCNCCCN1C(=O)c2ccc3c4c(ccc(c24)C1=O)C(=O)N(CCCNCc1ccccc1OC)C3=O	24.9%
COc1ccc(/C=C2\CCCC3=C2N=C2SC=NN2C3c2ccc(OC)c(OC)c2)cc1OC (centres undefined)	54.7%
COc1ccc(CN2C(=O)/C(=C\C(=O)c3ccc(OCCN4CCCCC4)cc3)c3ccccc32)cc1	3.78% (active)
CCN(CC)CCCNc1c2ccc(Cl)cc2nc2ccc(OC)cc12	-20.8% (active)
O=C1C=C(OCC=C(C(F)(F)F)C(F)(F)F)c2ccccc2C1=O	-36.9% (active)
O=C(O)CS(=O)c1ccc(Cl)cc1 (centres undefined)	90.5%
CCN(CC)CCCC(C)Nc1c(C)cnc2cc(Cl)c(C)cc12 (centres undefined)	62.7%
CC(C)CSc1nc(-c2ccc(F)cc2)c(C#N)c(N2CCCCC2)n1	95.3%
CC(=O)Nc1ccc(C(=O)/C=C/c2ccc(N(C)C)cc2)cc1	99.2%
CCCCCN1CCN(C(CC(=O)c2ccccc2)C(=O)c2ccccc2)CC1 (centres undefined)	27.9%
CCCCCC(=C/c1ccccc1)/C=N/N=C(N)N	8.92% (active)
CC(=O)c1ccc2c(c1)c1ccccc1n2C	82%
CC1(C)NC(=S)NC1=O	90.8%
CC(=O)OCC(=O)[C@@]1(O)[C@H](C)C[C@H]2[C@@H]3C=C(C)C4=Cc5c(cnn5-c5ccc(F)cc5)C[C@]4(C)[C@H]3[C@@H](O)C[C@@]21C	1.22% (active)
